Here are results for ten compounds from PubChem BioAssay (Tox21).

Experiment [1] can be described thus: qHTS assay to identify small molecule agonists of the vitamin D receptor (VDR) signaling pathway - cell viability counter screen (AID 743224). Further: series mostly up to about 63 µM; on the % scale 0 is the no-effect control and ±100 the full control effect; nearly all actives have a fitted effect of over 50% in size. In a few lines: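 Cells: VDR-bla, 2,000/well, settled 4 h. Treatment: compounds in DMSO, 16 h, 37C/5% CO2. Readout: CellTiter-Glo luminescence after 30 min RT.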
A general note: qHTS replaces the single test concentration by a dilution series.

Experiment [2] in a line: qHTS assay to identify small molecule antagonists of the vitamin D receptor (VDR) signaling pathway - cell viability counter screen (AID 743225). Further: on the % scale 0 is the no-effect control and ±100 the full control effect; nearly all actives have a fitted effect of over 50% in size. In a few lines:
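HEK293T VDR-bla; cpd + 1a,25-(OH)2D3 3 nM final, 16 h 37C/5% CO2; B/G FRET substrate 2 h RT; then CellTiter-Glo 30 min RT, luminescence.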

Experiment [3] is described as follows: qHTS assay to identify small molecule agonists of the NFkB signaling pathway (AID 1159509; active means well fitted curve in the direction sought with a large enough effect in the signal ratio in the repeat runs, not every such curve was filed as active; the % refers to the signal ratio; further: series mostly up to about 61 µM; on the % scale 0 is the no-effect control and ±100 the full control effect). The procedure, abridged:
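Readout: FRET fluorescence, 405 nm excitation, 460/530 nm emission; beta-lactamase expression disrupts FRET. Cells: ME-180 stably carrying NF-kB-driven bla reporter. Compound exposure 5 hr, 37 C, 5% CO2.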

Experiment [4] in a line: qHTS assay to identify small molecule agonists of the endoplasmic reticulum stress response signaling pathway (AID 1159516; active means well fitted activation curve with a large enough effect in the signal ratio in the repeat runs, not every such curve was filed as active; the % refers to the signal ratio; further: on the % scale 0 is the no-effect control and ±100 the full control effect). The procedure, abridged: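 Cells are seeded at 1,500 per well and incubated overnight. Compounds in DMSO are added for 5 hr at 37 C, then beta-lactamase FRET substrate for 2 hr at room temperature, and fluorescence at 460 and 530 nm is measured.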

Experiment [5] can be described thus: qHTS assay to identify small molecule agonists of the endoplasmic reticulum stress response signaling pathway - cell viability counter screen (AID 1159517; calls by dose curve;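 further: HeLa cells carrying an ER stress response element beta-lactamase reporter; series mostly up to about 61 µM; on the % scale 0 is the no-effect control and ±100 the full control effect; nearly all actives have a fitted effect of over 50% in size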). In a few lines:
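After overnight attachment, ESRE-bla HeLa cells were treated with Tox21 library compounds for 5 hr. CellTiter-Glo luminescence, read 30 min post-addition at room temperature, reported viability.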

Experiment [6] can be described thus: qHTS assay to identify small molecule antagonists of the retinoid-related orphan receptor gamma (ROR-gamma) signaling pathway - cell viability counter screen (AID 1159520). Further: on the % scale 0 is the no-effect control and ±100 the full control effect; nearly all actives have a fitted effect of over 50% in size. The procedure, abridged: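 Cytotoxicity was read from cellular ATP (CellTiter-Glo luminescence) after 16 hr at 37 C with 1 uM doxycycline induction. The inducer was added 2 hr after compound transfer to Tet-on ROR gamma CHO cells.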

Experiment [7] addresses Nuclear receptor ROR-gamma (Homo sapiens) (UniProt P51449). The experiment is described as follows: qHTS assay to identify small molecule antagonists of the retinoid-related orphan receptor gamma (ROR-gamma) signaling pathway (AID 1159521; further: nearly all actives have a fitted effect of over 50% in size; further: potency means the concentration at half of the fitted maximal effect). The procedure, abridged:
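Cells were plated, rested 4 h at 37 C, exposed to compounds for 2 h, then given 1 uM final doxycycline hyclate to induce RORγ expression. After 16 h, ONE-Glo luminescence from the ROR response element reporter was measured.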

The nature of experiment [8]: qHTS assay to identify small molecule agonists of the AP-1 signaling pathway (AID 1159526; calls by dose curve; further: potency means the concentration at half of the fitted maximal effect).
Experiment [9] addresses Retinoic acid receptor RXR-alpha (Homo sapiens) (UniProt P19793). The experiment is described as follows: qHTS assay to identify small molecule agonists of the RXR signaling pathway (AID 1159527; calls by dose curve; further: on the % scale 0 is the no-effect control and ±100 the full control effect; nearly all actives have a fitted effect of over 35% in size). In a few lines:
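Cells plated at 2,000/well, rested 5 hr at 37 C, pin-dosed with DMSO compound solutions, incubated 16 hr, then loaded with B/G FRET substrate for 2 hr at RT before dual-emission fluorescence reading.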

Experiment [10] is described as follows: qHTS assay to identify small molecule agonists of the RXR signaling pathway - cell viability counter screen (AID 1159529). Further: nearly all actives have a fitted effect of over 50% in size. Further: potency means the concentration at half of the fitted maximal effect. The procedure, abridged:
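Steps: seed RXR-alpha-UAS-bla HEK 293T cells in assay medium containing 2% charcoal-stripped FBS; incubate 5 hr; add compounds in DMSO; incubate 16 hr at 37 C; after the bla read, add CellTiter-Glo and read luminescence at 30 min.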

Experiment [11] is described as follows: qHTS assay to identify small molecule antagonists of the retinoid acid receptor (RAR) signaling pathway - cell viability counter screen (AID 1159551). Further: on the % scale 0 is the no-effect control and ±100 the full control effect; nearly all actives have a fitted effect of over 35% in size. The procedure, abridged:
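Cells (C3RL4) are plated, incubated overnight, dosed with compound in DMSO, then given retinol at 1 uM final. After 6 h at 37 C, CellTiter-Glo is added and luminescence read following 30 min at room temperature.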

Experiment [12] in a line: qHTS assay to identify small molecule antagonists of the retinoic acid receptor (RAR) signaling pathway (AID 1159552). In a few lines: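 Retinol at 1 uM final stimulated RARE-luciferase expression in C3RL4 cells exposed to test compounds for 6 hr at 37 C. Reduced luminescence, read 30 min after detection reagent, indicated pathway antagonism.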
Experiment [13] can be described thus: qHTS assay to identify small molecule agonists of the retinoic acid receptor (RAR) signaling pathway (AID 1159553). Further: on the % scale 0 is the no-effect control and ±100 the full control effect. The procedure, abridged: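 Seed C3RL4 reporter cells at 1,000 per well and incubate overnight at 37 C. Add compounds in DMSO, incubate 6 hr. Add luciferase reagent, wait 30 min at room temperature, read luminescence.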
Experiment [14] can be described thus: qHTS assay to identify small molecule agonists of the AP-1 signaling pathway - cell viability counter screen (AID 1159525; calls by dose curve; further: nearly all actives have a fitted effect of over 55% in size). In a few lines:
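Intracellular ATP by Cell Titer Glo luminescence (30 min, RT) in the same ME-180 AP-1-bla wells after the 5 h compound exposure at 37 °C. Normalised to tetra n-octyl ammonium bromide and DMSO controls.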

Experiment [15] in a line: qHTS assay to identify small molecule agonists of the NFkB signaling pathway - cell viability counter screen (AID 1159515; calls by dose curve; further: series mostly up to about 61 µM; on the % scale 0 is the no-effect control and ±100 the full control effect; nearly all actives have a fitted effect of over 55% in size). The procedure, abridged:
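Cells are seeded (2,000 NFkB-bla ME-180 per well), rested overnight, and dosed with DMSO-dissolved compounds for 5 hr at 37 C. Viability is then read by CellTiter-Glo luminescence after 30 min at room temperature.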

Experiment [16] can be described thus: qHTS assay to identify small molecule antagonists of the estrogen related receptor (ERR) signaling pathway - cell viability counter screen (AID 1224818). Further: series mostly up to about 46 µM; on the % scale 0 is the no-effect control and ±100 the full control effect. The procedure, abridged: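 ERR cells, 2,000/well; 6 h settle at 37 C/5% CO2; compound pin transfer (DMSO); 17.5 h at 37 C; CellTiter-Fluor, 30 min, fluorescence read.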
A short description of experiment [17]: qHTS assay to identify small molecule antagonists of the estrogen related receptor (ERR) signaling pathway (AID 1224819). In a few lines:
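qHTS in ERR cells, 2,000/well, 1536 format. Cpd (DMSO) added after 6 h settle, 18 h 37 C. One-Glo luminescence, 30 min RT.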

Experiment [18] in a line: qHTS assay to identify small molecule agonists of the estrogen related receptor (ERR) signaling pathway (AID 1224820). Further: on the % scale 0 is the no-effect control and ±100 the full control effect. The procedure, abridged: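 Luminescence readout (One-Glo, 30 min RT) from NTP-supplied ERR cell line exposed to compounds for 18 h at 37 C. Cells seeded 2,000 per well and pre-incubated 6 h before pin-tool compound transfer.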
For experiment [19], the system named is estrogen-related receptor alpha (ERRalpha) with PGC-1alpha coactivator, human. The experiment is described as follows: qHTS assay to identify small molecule antagonists of the estrogen related receptor signaling pathway with the pleiotropic PPARgamma coactivator (PGC) (AID 1224821; calls by dose curve). The procedure, abridged:
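PGC/ERR reporter cells; 6 h pre-incubation 37 C/5% CO2; pin-tool compound in DMSO, 18 h 37 C; One-Glo added, 30 min RT; luminescence read. qHTS antagonist mode.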

Experiment [20] is described as follows: qHTS assay to identify small molecule antagonists of the estrogen related receptor signaling pathway with the pleiotropic PPARgamma coactivator (PGC) cell viability counter screen (AID 1224822). The procedure, abridged:
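Multiplexed viability counter screen run in PGC/ERR cells treated with compounds for 17.5 h at 37 C; live-cell protease signal measured by CellTiter-Fluor fluorescence.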

“And” between values parts separate entries of the source, which are not always exact repeats. Equal values may be shown once. Records with an inconclusive call do not appear. The source holds several records for some structures; these can differ, active in one and inactive in another. The source made the active and inactive calls. Unless noted, the call rests on the fitted dose curve; in most records, active means well fitted curve in the direction sought with a large enough effect in the repeat runs; inconclusive means weak or mixed curves; inactive means no such curve, though single readings can be large; an effect the other way counts as inactive or inconclusive.

Sequence of Retinoic acid receptor RXR-alpha (Homo sapiens) (P19793 whole entry, looked up): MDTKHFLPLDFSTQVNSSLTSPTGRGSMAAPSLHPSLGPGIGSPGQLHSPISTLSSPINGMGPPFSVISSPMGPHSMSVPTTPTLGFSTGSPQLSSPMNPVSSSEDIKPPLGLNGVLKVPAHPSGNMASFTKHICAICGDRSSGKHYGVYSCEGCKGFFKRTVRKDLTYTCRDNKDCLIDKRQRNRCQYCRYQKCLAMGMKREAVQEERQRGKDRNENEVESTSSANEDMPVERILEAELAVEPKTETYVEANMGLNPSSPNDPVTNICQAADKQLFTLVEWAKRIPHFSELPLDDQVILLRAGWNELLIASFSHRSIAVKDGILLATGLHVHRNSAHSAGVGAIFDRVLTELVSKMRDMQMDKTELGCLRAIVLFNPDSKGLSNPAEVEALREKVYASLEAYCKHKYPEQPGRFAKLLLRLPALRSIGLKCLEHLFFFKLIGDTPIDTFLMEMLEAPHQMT

For the compound `O=Nc1ccc(O)cc1`, the Potency entry in experiment [1], in experiment [2], in experiment [5], in experiment [6], in [7] and in experiment [8] was “inactive” throughout. Further, the Potency entry in experiment [9], in [10], in experiment [11], in experiment [12] and in experiment [13] was “inactive” in each case. Also, the compound was called inactive in experiment [3] and in experiment [4].
With `NCCNCCNCCNCCN`, the Potency result in experiment [1], in [2], in experiment [6], in experiment [7], in experiment [14] and in experiment [8] was “inactive” in each case. For the same compound, the Potency result in experiment [9], in [10] and in [11] was “inactive” in each case. Further, the compound was called inactive in [3] and in experiment [4]. In addition, the activity change, negative = cytotoxicity in experiment [5] was 18.7% [at 6.95 µM] (inactive).
For the compound `CCCCCCCCCCC=CC1CC(=O)OC1=O` (stereo not drawn), the Potency result in experiment [1], in [2], in experiment [5], in [6], in [14] and in experiment [8] was “inactive” each time. For the same compound, the Potency result in experiment [9], in experiment [10] and in [11] was “inactive” throughout. Besides, the compound was classed as inactive in experiment [3]. Besides, the Potency in experiment [7] was 54.8 µM (active) and inactive.
For `O=C(O)c1cc(-c2ccccc2)nc2ccccc12`, the Potency entry in experiment [1], in experiment [2], in experiment [5], in experiment [6], in experiment [14] and in [8] was “inactive” each time. Moreover, the Potency entry in experiment [9], in experiment [10], in experiment [11], in [12], in experiment [17] and in experiment [18] was “inactive” in each case. In addition, the Potency result in experiment [19] is “inactive”. The outcome in [3], in experiment [15], in [16] and in experiment [20] was inactive.
On to `O=C1O[C@H](CO)[C@@H](O)[C@H](O)[C@H]1O`, for which the Potency entry in experiment [1], in experiment [2], in experiment [5], in experiment [6], in [7] and in experiment [14] was “inactive” each time. The Potency result in experiment [8], in experiment [9], in experiment [10], in experiment [11], in [12] and in [13] was “inactive” in each case. In addition, the compound was classed as inactive in [3] and in [4].
In the case of `COC(=O)c1ccccc1O`, the Potency result in experiment [1], in experiment [2], in experiment [5], in [6], in experiment [7] and in experiment [8] was “inactive” throughout. Besides, the Potency result in experiment [11], in [12] and in experiment [13] was “inactive” throughout. Moreover, the compound was classed as inactive in experiment [3] and in experiment [4]. For the same compound, the Potency in experiment [10] is 43.8 µM (active) and inactive.
`O=C(Cl)c1c(Cl)c(Cl)c(C(=O)Cl)c(Cl)c1Cl`: the Potency entry in experiment [1], in experiment [2], in experiment [5], in [6], in experiment [7] and in experiment [14] was “inactive” throughout. The Potency result in experiment [8], in [9], in experiment [10], in [11], in experiment [12] and in experiment [13] was “inactive” each time. Further, the outcome in experiment [3] was inactive.
Take `Nc1c(S(=O)(=O)O)cc(Br)c2c1C(=O)c1ccccc1C2=O`: the Potency entry in experiment [1], in [2], in [5], in experiment [6], in experiment [7] and in experiment [14] was “inactive” each time. Moreover, the Potency entry in experiment [8], in [10], in [11], in [12] and in experiment [13] was “inactive” throughout. In addition, the result in [3] was inactive.
For the compound `CCOC(=O)[C@H](CCc1ccccc1)N[C@@H](C)C(=O)N1Cc2ccccc2C[C@H]1C(=O)O`, the Potency result in [1], in [2], in experiment [5], in [6], in experiment [7] and in experiment [9] was “inactive” in each case. Moreover, the Potency result in experiment [10], in experiment [11], in experiment [12] and in experiment [13] was “inactive” each time. The compound was classed as inactive in experiment [3] and in experiment [15]. Further, in experiment [8], the Potency result was “inactive and 26.8 µM (active)”.
As for `O=C1CCCCC1`, the Potency result in [1], in [2], in [5], in [6], in [7] and in experiment [8] was “inactive” each time. Moreover, the Potency entry in experiment [9], in experiment [10] and in [11] was “inactive” in each case. Moreover, the outcome in experiment [3] and in [15] was inactive.
